# Screening results from PubChem.
# BH1578 lux ind = quorum light induction in luxS cqsA deficient V. cholerae; V. cholerae BH1578 lux reporter, luminescence, 6 h; activation, % at 18.7 µM; 350,000 compounds, 0.16% hits; AID 588436; in the data active = activation mostly above about 9.7%, no sharp cut-off
# Yp Topo-I inh = blocks Yersinia pestis topoisomerase I activity. Y. pestis Topo-I cleavage product accumulation, plate reader. activity, % at 10 µM. 360,000 compounds, 0.064% hits. AID 504884; in the data active = activity above about 50%, passing the limit was not always enough
# PrPC TRFRET = reduces human prion protein on the cell surface; inhibition, % at 13.8 µM; 370,000 compounds, 0.43% hits; cell surface PrPC, TR-FRET read-out; in the data active = inhibition above about 24%
# CCHF vOTU inh-1 = blocks the CCHF virus ovarian tumor domain protease. CCHFV vOTU protease, Pep-AMC fluorescence. inhibition, % at 11.5 µM. 370,000 compounds, 0.55% hits
# CCHF vOTU inh-2 = confirmation of CCHF virus vOTU protease inhibitors. shares compounds with CCHF vOTU inh-1. Recombinant CCHFV vOTU, Pep-AMC fluorescence. inhibition, % at 11.5 µM. 1,900 compounds, 17% hits. AID 686976
# Hits are given with their value; i = inactive; nt = not tested or not shown. This is a sample that favours compounds with a hit; in the whole collection about 1.1% have one here. Rule as the data show it, unless noted: active = inhibition above about 30%; inactive = the rest.
SMILES,BH1578 lux ind,Yp Topo-I inh,PrPC TRFRET,CCHF vOTU inh-1,CCHF vOTU inh-2
N#C/C(=C\C=C\c1ccccc1[N+](=O)[O-])c1nc(-c2ccc3c(c2)OCO3)cs1,i,i,i,i,nt
C=CC[C@@H](Cc1ccc(F)cc1)C(=O)OC[C@H]1CCCN1C(=O)[C@@H](CC=C)CC(=O)N(CCO)Cc1ccccc1,i,i,i,31.0,i
COC(=O)Nc1ccc(S(=O)(=O)N2CCC(C(=O)N(C)C3CCCCC3)CC2)cc1,i,i,i,31,i
c1ccc(-c2cn3nc(-c4ccccc4)sc3n2)cc1,i,i,nt,nt,nt
Cc1ccc(NC(=O)CN2CCc3ccccc3C2)cc1F,i,i,i,i,nt
C=CCOc1ccc2oc(=O)cc(C)c2c1,i,i,i,i,nt
Cc1ccc(Nc2cc(-n3cccn3)ncn2)c(C)c1,i,i,i,64,i
CN=c1sc2c(n1C)C(=O)c1ccccc1C2=O,i,i,i,80,79
COc1ccc(CN(C)C(=O)[C@H]2O[C@@H](n3ccc(=O)[nH]c3=O)[C@H](O)[C@@H]2O)cc1OC,nt,nt,i,30,i
Cc1ccc2c(c1)c1c(n2CC(O)CNC(C)(C)C)CCCC1 (stereo not drawn),i,i,i,56.9,i
CCN(CC)c1ccc(C=Nc2ccc(N(C)C)cc2)c(O)c1,i,i,i,74,i
O=C1NC(Cc2ccccc2)c2nc3ccc(Cl)cc3c(=O)n2-c2cc3ccccc3cc21 (stereo not drawn),i,i,i,i,nt
CCC(=NCC1CCCO1)c1c(O)n(Cc2ccccc2)c(=O)[nH]c1=O (stereo not drawn),i,i,i,33,i
CC(C)(C)OC(=O)N1CCC(Cc2cc(-c3cccc(Br)c3)no2)(C(=O)O)CC1,i,i,i,i,nt
CCCCN(C(=O)CC1CCCCC1)c1c(N)n(CC(C)C)c(=O)[nH]c1=O,i,i,i,31.6,i
CCOC(=O)C1(CCc2ccccc2)CCN(C(=O)c2occc2C)CC1,i,i,i,32,i
Cc1cccc(OCC(=O)NNC(=O)c2cc(S(=O)(=O)N(C)C)ccc2N2CCCC2)c1,i,i,i,i,nt
CCS(=O)(=O)C1=NN2C(=N)/C(=C\c3ccc(OCCOc4cccc(OC)c4)c(OC)c3)C(=O)N=C2S1,i,i,i,i,nt
COc1ccc(CCNc2nc(C)nc3c2oc2ccccc23)cc1OC,i,i,i,i,nt
O=C(c1ccco1)[C@@H]1[C@@H]2C(=O)N(c3ccc(Br)cc3)C(=O)[C@@H]2C2c3ccccc3C=CN21 (stereo partly drawn),i,i,i,93,84
CCOC(=O)C1(C)CCCCCN1C(=O)c1ccc(OC)c(C(F)(F)F)c1 (stereo not drawn),i,i,i,35,i
O=C(CN1C2CCCC1CC(NC(=O)c1ccccc1)C2)Nc1ccccc1 (stereo not drawn),i,i,i,30,i
CCNc1ccc(C(=O)OCC)cc1NC(=O)c1cccc(S(=O)(=O)N(C)c2ccccc2)c1,i,i,i,i,nt
Cc1ccc(N/C=C2/Sc3ccccc3NC2=O)cc1,i,i,i,30.6,i
CC1(Cc2ccc(F)cc2)C(=O)Nc2c(Cl)cccc21 (stereo not drawn),i,i,i,i,nt
SMILES,BH1578 lux ind,Yp Topo-I inh,PrPC TRFRET,CCHF vOTU inh-1,CCHF vOTU inh-2
CC(C)Oc1cccc(C(=O)NC(=S)Nc2ccccc2N2CCOCC2)c1,i,i,i,i,nt
CCCCC(=O)Nc1ccc(NC(=O)c2ccc3c(c2)OCO3)cc1OC,i,i,i,i,nt
OC(c1ccc(Cl)c(Cl)c1)c1ncc(-c2ccc(C(F)(F)F)cc2)[nH]1 (stereo not drawn),i,i,i,35.0,i
COc1cccc(C(c2c(C)[nH]n(-c3ccccc3)c2=O)c2c(C)[nH]n(-c3ccccc3)c2=O)c1OC,i,i,i,56,i
COc1ccc2c(n1)Sc1nc3ccccc3nc1N2,i,i,i,59.5,i
N#CCSc1nnc(-c2sc3ccccc3c2Cl)o1,i,i,i,i,nt
O=C(CSc1nnc2n1CCCN2)c1ccc([N+](=O)[O-])cc1,i,i,i,i,nt
NC(=O)C1=C[C@H](c2ccc3c(c2)OCO3)C[C@H](OCc2ccc(CO)cc2)O1,i,i,i,i,nt
CCc1cc2c(SCC(=O)c3ccccc3)ncnc2s1,i,i,i,i,nt
COC(=O)C1=C(C)N=C2SCCC(=O)N2C1c1cc(Br)ccc1OC (stereo not drawn),i,i,i,i,nt
COc1ccc(NS(=O)(=O)c2ccc3c(c2)[C@H]2C=CC[C@H]2[C@@H](c2ccc(C(=O)O)cc2)N3)cc1,i,i,i,38.5,i
Cc1ccc(Cl)cc1-c1cc(C(=O)NCc2ccco2)[nH]n1,i,i,i,i,nt
COc1ccc(C(=O)Nc2ccc(O)c3ccccc23)cc1,i,i,i,30.6,i
COc1ccc(C(C)(C)C)cc1NC(=O)COC(=O)c1cc(SC)ccc1Cl,i,i,i,i,nt
CCCc1cc(=O)oc2c3c(cc(OCC(=O)NCCCn4ccnc4)c12)OC(C)(C)CC3,i,i,i,i,nt
Cc1nnc(SCC(=O)NCc2cccs2)n1-c1ccccc1,i,i,i,i,nt
CC(C)(C)NC(=O)C(c1ccc(-c2ccccc2)cc1)n1c(=O)c(-c2ccco2)nc2ccccc21 (stereo not drawn),nt,nt,i,32.3,i
O=C(Nc1c(C(=O)NCc2ccco2)cnn1-c1ccccc1)c1cccc(F)c1,i,i,i,i,nt
COc1ccc(-c2cc(=O)n(CCC#N)[nH]2)cc1,i,i,i,62.5,i
CC(C)C[C@H](NC(=O)c1[nH]cnc1C(=O)N[C@@H](C)C(=O)OC(C)(C)C)C(=O)OC(C)(C)C,i,i,i,30.3,32.2
COC(=O)/C(=C/Nc1ccccc1)[N+](=O)[O-],i,i,i,i,nt
Cc1ccc(SCCNC(=O)c2ccccc2)cc1,i,i,i,i,nt
CCNC(=S)N/N=C/c1ccc(C(=O)O)cc1,i,i,i,i,nt
Nc1scc2c(C(=O)N/N=C/c3ccc(Cl)cc3)nn(-c3ccccc3)c(=O)c12,i,i,i,36,64
COc1ccc(OC)c(S(=O)(=O)Nc2ccc(O)c3ccccc23)c1,nt,i,i,65.6,i
O=C1C2CCCN2C(c2cccs2)N1c1ccc(Cl)cc1 (stereo not drawn),i,i,i,31,i
CCOc1ccc(CCNC(=O)c2ccc3c(=O)n4c(nc3c2)CCCCC4)cc1,i,i,i,i,nt
Cc1cc(C)c(NC(=O)CNC(=O)COC(=O)C2CCN(c3ccc(C(F)(F)F)cn3)CC2)c(C)c1,i,i,i,34,i
CCOC(=O)c1ccc(NC(=O)CCc2nnc3ccc(N4CCN(C)CC4)nn23)cc1,i,i,i,i,nt
